# Source: PubChem BioAssay (Paczesny and Yang Labs, IUPUI and University of Michigan)
# Only a selection was taken, and hits are over-represented in it overall.
# ST2 IL33 inh – blocks human ST2 binding to IL-33. inhibition, % for hits at 17 µM. AlphaLISA ST2-Fc/biotin-IL-33 interaction, 1 h. 78,000 tested, 2.3% active. Q01638; in the data active means inhibition above about 30%
# Target sequence (Q01638 whole entry, looked up): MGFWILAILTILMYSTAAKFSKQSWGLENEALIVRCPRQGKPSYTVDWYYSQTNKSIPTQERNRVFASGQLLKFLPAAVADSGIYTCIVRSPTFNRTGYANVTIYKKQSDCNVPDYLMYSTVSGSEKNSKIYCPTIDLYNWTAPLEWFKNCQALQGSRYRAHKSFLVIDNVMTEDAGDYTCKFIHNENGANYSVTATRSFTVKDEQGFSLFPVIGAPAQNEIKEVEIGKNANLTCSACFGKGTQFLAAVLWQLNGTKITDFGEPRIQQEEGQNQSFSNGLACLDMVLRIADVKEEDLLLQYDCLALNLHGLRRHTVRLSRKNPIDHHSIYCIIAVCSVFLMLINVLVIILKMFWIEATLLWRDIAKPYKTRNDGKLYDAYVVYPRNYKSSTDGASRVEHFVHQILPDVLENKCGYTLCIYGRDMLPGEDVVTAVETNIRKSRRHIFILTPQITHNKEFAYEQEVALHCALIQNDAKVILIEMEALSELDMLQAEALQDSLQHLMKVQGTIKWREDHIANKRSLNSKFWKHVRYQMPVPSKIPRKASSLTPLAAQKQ
# * marks the source's active call; other numbers are inactive results; i = inactive; ! = a repeat was not active.
SMILES,ST2 IL33 inh
COc1ccc(/C=C(\C#N)c2nc(-c3cccc([N+](=O)[O-])c3)cs2)cc1O,35.0%*
O=C1OC(c2cccc(I)c2)=N/C1=C\c1ccc(Br)cc1,i
CCn1cc(CN2CCN(Cc3cccs3)C(CCO)C2)cn1 (stereo not drawn),i
CC(=O)Nc1ccc(NC(=O)CC(c2ccccc2)c2ccccc2)cc1,i
COc1ccc([N+](=O)[O-])cc1NC(=O)COc1ccc(C)cc1Br,i
Cc1c(C(=O)N2CCCCC2)c(S(=O)(=O)Nc2ccc(S(N)(=O)=O)cc2)c(C)n1C,i
COc1ccc(CN2C[C@H](O)C[C@H]2c2nc(CS(=O)(=O)c3ccc(C)cc3)no2)cc1,i
Cc1ccccc1N1CCN(Cc2ccco2)CC1,i
Cc1cc(C)c(S(=O)(=O)N=C2C=C(Br)C(=O)c3ccccc32)cc1C,35.0%*
O=C([C@@H]1C[C@@H]1c1ccccc1)N1CCOCC1,i
CC(=O)Oc1ccc2c(=O)c(Oc3ccccc3)coc2c1,i
Cc1ccc(-c2noc(COc3ccccc3Cl)n2)cc1,i
Cc1cccc(-n2ncc3c(Nc4ccc(F)cc4)ncnc32)c1,i
C=CCNC(=O)c1ccc2c(c1)N(Cc1ccccc1)C(=O)CS2,i
COc1cccc2sc(=NC(=O)c3nc4ccccc4s3)n(C)c12,i
O=c1c2cnn(-c3ccccc3)c2ncn1Cc1ccccc1Cl,i
COc1ccc(/C=C2/c3cc(C)ccc3-c3ncccc32)cc1,31.0%*
COc1ccc(S(N)(=O)=O)cc1,i
O=C(NCCCc1nc2ccccc2n1Cc1ccccc1F)c1ccccc1,i
CN1CCN(c2nc3c(c(=O)n(C)c(=O)n3C)n2Cc2c(Cl)cccc2Cl)CC1,i
Cc1ccc2nc(CCNC(=O)CN3C(=O)CCc4cc(S(=O)(=O)N5CCCC5)ccc43)[nH]c2c1,i
COc1cc(C(=O)Nc2ncc(Cc3cccc(Cl)c3)s2)cc(OC)c1OC,i
O=C(Nc1cccc2nccnc12)c1ccccc1,i
CCOc1ccc(Cc2cnc(N)nc2N)cc1,i
CCN1C(=O)N(c2ccc(Cl)c(Cl)c2)C(C)(O)CC1(C)C (stereo not drawn),i
SMILES,ST2 IL33 inh
CC1CC(=O)N(CC(=O)N2CCCCC2)c2ccccc2S1 (stereo not drawn),i
Cn1c(=O)c2c(nc(Oc3ccccc3)n2C)n(C)c1=O,i
COc1cc(C2C3=C(CC(C)(C)CC3=O)Nc3[nH]c(=O)[nH]c(=O)c32)cc(OC)c1OC (stereo not drawn),i
O=C1C(Nc2ccccc2)=CC(c2ccc(O)cc2)N1c1ccccc1 (stereo not drawn),i
COc1ccc(-c2cc(-c3ccccc3)nc(=O)[nH]2)cc1,i
Cc1ccc(F)cc1N1C(=O)C2C3CCC(C3)C2C1=O (stereo not drawn),i
COc1cc(NC(=O)CSc2ccccc2)c(OC)cc1Cl,i
Cc1ccc(-c2cc(N3CCN(S(=O)(=O)c4cccc(Cl)c4)CC3)ncn2)cc1,i
COc1ccc(OC)c(C2C=C(Nc3ccc(C)cc3)C(=O)N2c2ccc(C)cc2)c1 (stereo not drawn),i
COc1cc([N+](=O)[O-])ccc1-c1ccc(/C=C2\C(=O)ON=C2c2ccccc2)o1,34.0%*
CCc1nc(NCCC(C)C)c(C#N)c2c1COC(C)(C)C2,i
CCc1ccc(N2CSC3=C(C#N)C(c4ccccc4OC)CC(=O)N3C2)cc1 (stereo not drawn),i
Cc1cc(-c2cccs2)n[nH]1,i
O=C(CCCn1cncn1)NC1CCCc2nc(-c3ccccc3)ncc21 (stereo not drawn),i
O=C(CSc1nc2ccccc2s1)c1ccccc1[N+](=O)[O-],33.0%*
O=C(Nc1ccccc1)C1CC(=O)N(Cc2ccc3c(c2)OCO3)C(=Nc2ccc(F)cc2)S1 (stereo not drawn),i
O=c1oc(-c2ccccc2)nc2c1C1(CCCC1)Cc1ccccc1-2,48.0%*
COc1cc(CN(C)C2CCN(C)CC2)cc([N+](=O)[O-])c1O,i
O=C1CSC(c2ccccc2)N1c1ccc(Cl)cc1 (stereo not drawn),i
COc1ccc2cc3cc(C(=O)Nc4cccc(C#N)c4)sc3nc2c1,i
CCc1ccc(OCC(=O)Nc2ccc(N3CCN(C(C)=O)CC3)cc2)cc1,i
COc1ccc(-c2noc([C@@H]3C[C@@H](O)CN3Cc3ccncc3)n2)cc1,36.0%*
COc1ccccc1NS(=O)(=O)c1ccc(NC(C)=O)cc1,i
C=CCOc1ccc(C(=O)N2CCOCC2)cc1,31.0%*
CC(Oc1ccccc1)C(=O)Nc1cccc(Cl)c1 (stereo not drawn),i
SMILES,ST2 IL33 inh
Cc1cccc(CC(=O)NC2CC(=O)N(c3ccc(F)cc3)C2)c1 (stereo not drawn),i
CCOC(=O)c1c(NC(=O)c2cc(=O)c3ccccc3o2)sc2c1CCC2,i
COc1nc(N(C)C)nc(N(C)C)n1,i
COc1ccc(N=Cc2ccc(Oc3ccc([N+](=O)[O-])cc3[N+](=O)[O-])c(OC)c2)cc1,34.0%*
Cc1cc(C)c(S(=O)(=O)N=C2C=CC(=O)c3ccccc32)cc1C,47.0%*
Cc1cccn2c(=O)c3cc(C(=O)Nc4ccccc4C#N)sc3nc12,i
Cc1cccc(/C=C2\N=C(c3ccc4c(c3)OCO4)OC2=O)c1,i
COCCCNC(=O)c1cc2c(=O)n3cccc(C)c3nc2n1C,i
CSc1nc2c(c(=O)[nH]1)C(c1ccc(C)cc1)C1=C(CC(C)(C)CC1=O)N2 (stereo not drawn),i
COC(=O)C1=C(C)Nc2nnnn2C1c1ccc(Br)cc1 (stereo not drawn),i
O=[N+]([O-])c1cc(Nc2ccccc2)c(C=Nc2ccccc2)c([N+](=O)[O-])c1,66.0%*
Cc1ccc(S(=O)(=O)N2CCN(c3ccc([N+](=O)[O-])c(N4CCOCC4)c3)CC2)cc1,i
O=C(CSc1nc2c([nH]c3ccccc32)c(=O)n1-c1ccc(F)cc1)N1CCCCC1,i
O=C1OC(=Nc2ccc(Br)cc2)c2ccccc21,i
Cc1ccc(-c2csc(NC(=O)c3ccc(S(=O)(=O)N4CCc5ccccc54)cc3)n2)o1,39.0%*
Cc1c(C(=O)N2CCCC2)oc2ccc(S(=O)(=O)N3CC(C)CC(C)C3)cc12 (stereo not drawn),i
CCC(CC)C(=O)Nc1cc(Cl)ccc1OCc1cc(=O)n2oc(C)cc2n1,i
COc1cc(NC(=O)/C=C/c2ccccc2)c2ncccc2c1,35.0%*
Cn1c(=O)c2nc(-c3ccccc3)oc2c2ccccc21,i
O=C(c1cn(Cc2ccc(F)cc2Cl)nn1)N1CCCCC1CCN1CCOCC1 (stereo not drawn),i
O=C1CCc2cc(S(=O)(=O)NC3CCCCCC3)ccc2N1,i
CCOC(=O)c1nc(Nc2cccc(F)c2)c2ccccc2n1,i
CC1(C)OC2c3ccccc3OC3(C)CCC1CC23 (stereo not drawn),i
NC(=O)[C@@H]1CCCN1C(=O)c1cn(-c2ccccc2)nn1,i
CCc1[nH]c2ccc(CNc3cc(COC)ncn3)cc2c1C,i
SMILES,ST2 IL33 inh
O=C(Nc1ccccc1F)c1cccc([N+](=O)[O-])c1C(=O)O,i
CCCN(Cc1cccc([N+](=O)[O-])c1)CC1CC1,96.0%*
CC1=C(C(=O)Nc2ccccn2)C(c2cccc([N+](=O)[O-])c2)C2=C(CCCC2=O)N1 (stereo not drawn),i
Cc1cccc(C)c1NC(=O)c1cnc2scc(C)n2c1=O,i
Cn1ncc2c(NCc3n[nH]c4c3CCCCC4)nc(-c3cccnc3)nc21,i
Cn1c(=O)cc2c3c(c(Nc4ccccc4)ccc31)C(=O)c1ccccc1-2,40.0%*
CCC(=O)c1ccccc1NC(=O)c1ccccc1,i
O=C(N1CCc2nnc(CCc3ccccc3)n2CC1)C1(C(F)(F)F)CC1,i
NNc1nc2ccccc2s1,68.0%*
